Experimental data from the supplement of paper PMC7366291.
Structures can show the parent of a compound that is named as a salt. ± gives the standard deviation.

These compounds were tested on Danio rerio Tg(wt1b:EGFP) embryo, pronephros (assay: glomerular separation, fold change vs DMSO control; higher = glomeruli further apart (abnormal)). Conditions: 25 µM; exposure: 24-48 hpf.
Summary of the method: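 Dechorionated Tg(wt1b:EGFP) zebrafish embryos were treated with 25 μM compound in 0.5% DMSO, in HEPES-buffered E3 with 0.003% PTU, from 24 to 48 hpf at 28.5°C. On maximum projections of dorsal pronephros images, 16 hand-placed reference points in Fiji gave distances and angles, and values more than 2 SD from the feature mean were left out. Results are fold changes over the mean of same-day DMSO-treated embryos.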

| Structure (SMILES) | glomerular separation |
| --- | --- |
| C[C@]12C=CC(=O)C=C1CC[C@@H]1[C@@H]2C(=O)C[C@@]2(C)[C@H]1CC[C@]2(O)C(=O)CO [Prednisone] | 1.19 ± 0.48 |
| CN[C@@H]1[C@H](O)[C@H](NC)[C@H]2O[C@@]3(O)C(=O)C[C@@H](C)O[C@H]3O[C@@H]2[C@H]1O [Spectinomycin dihydrochloride] | 0.786 ± 0.48 |
| C#Cc1cccc(Nc2ncnc3cc(OCCOC)c(OCCOC)cc23)c1 [Erlotinib] | 0.768 ± 0.23 |
| CC(=O)OCC1=C(C(=O)O)N2C(=O)[C@@H](NC(=O)Cc3cccs3)[C@H]2SC1 [Cephalothin sodium salt] | 0.848 ± 0.31 |
| CCCC1C(=O)N2C(N(C)C)=Nc3ccc(C)cc3N2C1=O (stereo unspecified) [Azapropazone] | 1.16 ± 0.34 |
| O=C1NCC2(CCN(CCc3ccccc3)CC2)O1 [Fenspiride hydrochloride] | 1.24 ± 0.7 |
| COC(=O)[C@H]1[C@H]2C[C@@H]3c4[nH]c5cc(OC)ccc5c4CCN3C[C@H]2C[C@@H](OC(=O)c2cc(OC)c(OC)c(OC)c2)[C@@H]1OC [Reserpine] | 0.705 ± 0.29 |
| CCCc1nc(C)c2c(=O)nc(-c3cc(S(=O)(=O)N4CCN(CC)CC4)ccc3OCC)[nH]n12 [Vardenafil] | 1.24 ± 0.46 |
| CO/N=C(\C(=O)N[C@@H]1C(=O)N2C(C(=O)O)=C(COC(N)=O)CS[C@H]12)c1ccco1 [Cefuroxime sodium salt] | 1.05 ± 0.35 |
| Cc1nc2n(c(=O)c1CCN1CCC(c3noc4cc(F)ccc34)CC1)CCCC2 [Risperidone] | 0.741 ± 0.16 |
| COc1cccc(N(C)C(=S)Oc2ccc3c(c2)CCCC3)n1 [Liranaftate] | 1.14 ± 0.62 |
